ChEMBL document CHEMBL3988442, “University of Dundee, Small-Polar-MMV Screening Library” (2021)
For some assays here: Entries with a potency or affinity are not part of this list.

How the values were obtained:
Parameters in all cases: scale not given: direction of the effect not stated beside the values
[1] = molecular target: Protein translocase subunit SecA (Escherichia coli (strain K12)) (UniProt P10408); experiment: Assay to Identify E. coli SecA ATPase Inhibitors; format: functional; conditions: 30 µM
Sequence of Protein translocase subunit SecA (Escherichia coli (strain K12)) (P10408 whole entry): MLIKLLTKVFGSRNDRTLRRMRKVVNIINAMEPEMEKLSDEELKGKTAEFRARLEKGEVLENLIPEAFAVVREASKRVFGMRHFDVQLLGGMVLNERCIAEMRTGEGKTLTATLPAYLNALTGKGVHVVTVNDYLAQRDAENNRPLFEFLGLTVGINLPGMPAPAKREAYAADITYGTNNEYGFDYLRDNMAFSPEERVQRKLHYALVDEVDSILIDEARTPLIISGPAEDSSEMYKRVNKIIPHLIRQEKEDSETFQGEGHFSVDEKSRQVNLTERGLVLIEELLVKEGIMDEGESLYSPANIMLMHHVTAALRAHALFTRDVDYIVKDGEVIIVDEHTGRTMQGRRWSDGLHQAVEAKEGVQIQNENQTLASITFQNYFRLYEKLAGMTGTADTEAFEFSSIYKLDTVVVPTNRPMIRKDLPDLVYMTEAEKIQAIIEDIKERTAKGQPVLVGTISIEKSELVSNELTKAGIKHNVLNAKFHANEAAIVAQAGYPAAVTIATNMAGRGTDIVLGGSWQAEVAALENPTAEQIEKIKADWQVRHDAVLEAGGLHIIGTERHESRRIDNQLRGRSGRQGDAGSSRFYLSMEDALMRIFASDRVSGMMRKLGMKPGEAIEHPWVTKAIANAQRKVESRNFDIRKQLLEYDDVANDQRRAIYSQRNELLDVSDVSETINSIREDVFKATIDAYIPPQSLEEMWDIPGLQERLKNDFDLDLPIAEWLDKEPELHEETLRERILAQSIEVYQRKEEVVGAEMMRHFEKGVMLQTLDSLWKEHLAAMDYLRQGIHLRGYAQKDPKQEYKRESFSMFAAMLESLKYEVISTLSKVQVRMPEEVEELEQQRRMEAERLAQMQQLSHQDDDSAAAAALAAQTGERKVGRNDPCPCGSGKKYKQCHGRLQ

[2] = molecular target: T1, Ubiquitin-activating enzyme e1, putative (Leishmania donovani (strain BPK282A1)) (UniProt E9BSI1); experiment: Leishmania donovani Ubiquitin Activating Enzyme (LdE1); format: functional; conditions: 30 µM
T1 sequence (whole entry): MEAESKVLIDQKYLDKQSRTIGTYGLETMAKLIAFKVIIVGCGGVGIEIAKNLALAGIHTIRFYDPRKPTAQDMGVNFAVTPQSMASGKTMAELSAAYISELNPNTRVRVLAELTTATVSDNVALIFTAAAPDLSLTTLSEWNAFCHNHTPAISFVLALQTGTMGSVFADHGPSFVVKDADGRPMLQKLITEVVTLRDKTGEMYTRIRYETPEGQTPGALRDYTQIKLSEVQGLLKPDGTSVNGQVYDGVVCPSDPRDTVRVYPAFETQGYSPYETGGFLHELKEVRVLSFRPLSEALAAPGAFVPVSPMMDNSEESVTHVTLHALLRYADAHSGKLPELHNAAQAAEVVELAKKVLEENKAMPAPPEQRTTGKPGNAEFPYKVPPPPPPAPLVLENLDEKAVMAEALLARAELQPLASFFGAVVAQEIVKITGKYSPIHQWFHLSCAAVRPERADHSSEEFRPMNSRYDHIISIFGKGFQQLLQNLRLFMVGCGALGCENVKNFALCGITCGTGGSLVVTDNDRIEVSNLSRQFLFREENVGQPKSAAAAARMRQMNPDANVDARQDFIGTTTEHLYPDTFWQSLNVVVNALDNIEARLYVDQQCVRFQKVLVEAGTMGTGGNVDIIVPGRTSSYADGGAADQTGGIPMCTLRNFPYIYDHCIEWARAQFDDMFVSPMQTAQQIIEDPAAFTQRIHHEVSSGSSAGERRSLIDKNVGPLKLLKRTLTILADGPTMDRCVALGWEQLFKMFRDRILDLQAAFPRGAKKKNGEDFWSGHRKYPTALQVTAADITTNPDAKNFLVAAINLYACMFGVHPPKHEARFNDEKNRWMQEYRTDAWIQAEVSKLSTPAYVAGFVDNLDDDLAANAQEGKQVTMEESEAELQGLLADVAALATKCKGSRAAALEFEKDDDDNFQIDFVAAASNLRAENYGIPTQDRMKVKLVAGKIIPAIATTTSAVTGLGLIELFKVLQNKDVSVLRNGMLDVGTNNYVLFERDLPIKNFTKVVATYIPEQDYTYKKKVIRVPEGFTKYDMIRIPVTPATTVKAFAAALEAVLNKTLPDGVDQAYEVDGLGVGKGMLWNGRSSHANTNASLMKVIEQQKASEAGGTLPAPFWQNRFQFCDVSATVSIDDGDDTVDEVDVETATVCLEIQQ

[3] = molecular target: AMP-activated protein kinase, AMPK (Homo sapiens) (UniProt P54646+O43741+P54619+Q9UGJ0+Q9Y478+Q13131+Q9UGI9); experiment: AMP-dependent Kinase enzyme assay. An in vitro enzyme assay that detects ADP turnover that is directly proportional to AMPK activity. This uses naive AMPK that is activated during the assay with MK-8722; format: functional; conditions: 30 µM
[4] = molecular target: Sialic acid-binding Ig-like lectin 9 (Homo sapiens) (UniProt Q9Y336); experiment: Hs-Siglec9 ALPHAscreen SOP 20170721; conditions: 10 µM
Sequence of Sialic acid-binding Ig-like lectin 9 (Homo sapiens) (Q9Y336 whole entry): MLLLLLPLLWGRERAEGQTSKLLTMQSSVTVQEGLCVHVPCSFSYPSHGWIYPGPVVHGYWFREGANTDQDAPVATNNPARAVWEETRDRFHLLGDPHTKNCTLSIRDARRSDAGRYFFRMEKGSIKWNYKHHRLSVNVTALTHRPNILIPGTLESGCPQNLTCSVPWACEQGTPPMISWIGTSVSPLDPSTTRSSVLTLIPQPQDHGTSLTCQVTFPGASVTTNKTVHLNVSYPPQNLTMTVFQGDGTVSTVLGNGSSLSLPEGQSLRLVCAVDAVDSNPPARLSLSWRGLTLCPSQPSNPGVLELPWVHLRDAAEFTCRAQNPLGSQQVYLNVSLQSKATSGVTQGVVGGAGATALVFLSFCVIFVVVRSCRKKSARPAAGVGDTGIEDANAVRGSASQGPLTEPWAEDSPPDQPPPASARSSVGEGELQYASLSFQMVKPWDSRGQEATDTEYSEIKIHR

Trypanosoma cruzi = experiment: Trypanosoma cruzi phosphomannomutase and mannose-1-phosphate guanylyltransferase assay; format: functional; conditions: 10 µM
[5] = molecular target: T2, Arginase-2, mitochondrial (Homo sapiens) (UniProt P78540); experiment: in vitro enzyme assay to detect the production of urea directly proportional to the activity of Arginase II; format: functional; conditions: 33.3 µM; also: in the data most compounds retested in dose-response had high values
T2 sequence (whole entry): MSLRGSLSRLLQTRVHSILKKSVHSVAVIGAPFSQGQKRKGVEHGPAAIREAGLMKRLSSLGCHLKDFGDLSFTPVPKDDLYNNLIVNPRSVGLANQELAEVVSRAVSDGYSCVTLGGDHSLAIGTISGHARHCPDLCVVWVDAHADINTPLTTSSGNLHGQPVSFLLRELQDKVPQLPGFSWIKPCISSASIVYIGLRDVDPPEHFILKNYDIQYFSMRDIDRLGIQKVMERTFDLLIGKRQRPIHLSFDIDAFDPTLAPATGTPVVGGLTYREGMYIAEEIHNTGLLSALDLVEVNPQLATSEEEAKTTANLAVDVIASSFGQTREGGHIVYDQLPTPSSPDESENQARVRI

[6] = molecular target: T3, Proteasome subunit beta (Trypanosoma cruzi) (UniProt O96673); experiment: Trypanosoma cruzi proteasome chymotrypsin-like activity (TcProtChymo) assay.; also: in the data most compounds retested in dose-response had high values; format: functional; conditions: 9.37 µM
T3 sequence (whole entry): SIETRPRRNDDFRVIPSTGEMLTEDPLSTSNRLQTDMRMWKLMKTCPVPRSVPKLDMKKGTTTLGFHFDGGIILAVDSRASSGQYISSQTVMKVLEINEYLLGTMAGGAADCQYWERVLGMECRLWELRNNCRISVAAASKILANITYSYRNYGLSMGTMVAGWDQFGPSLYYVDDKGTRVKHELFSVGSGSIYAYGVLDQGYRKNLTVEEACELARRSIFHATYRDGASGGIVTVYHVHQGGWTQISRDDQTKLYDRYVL

Homo sapiens = organism: Homo sapiens; experiment: To identify inhibition of the IFN signalling (Jak-Stat) pathway via expression of an eGFP reporter gene under the control of an IFN-stimulated response element (ISRE) containing MxA promoter.; format: functional; conditions: 30 µM
[7] = molecular target: T4, Tyrosyl-tRNA synthetase, putative (Trypanosoma cruzi (strain CL Brener)) (UniProt Q4DSP6); experiment: Trypanosoma cruzi tyrosyl tRNA synthetase (TcYRS) _High Tyrosine SOP; format: functional; conditions: 30 µM; also: in the data most compounds retested in dose-response had high values
T4 sequence (whole entry): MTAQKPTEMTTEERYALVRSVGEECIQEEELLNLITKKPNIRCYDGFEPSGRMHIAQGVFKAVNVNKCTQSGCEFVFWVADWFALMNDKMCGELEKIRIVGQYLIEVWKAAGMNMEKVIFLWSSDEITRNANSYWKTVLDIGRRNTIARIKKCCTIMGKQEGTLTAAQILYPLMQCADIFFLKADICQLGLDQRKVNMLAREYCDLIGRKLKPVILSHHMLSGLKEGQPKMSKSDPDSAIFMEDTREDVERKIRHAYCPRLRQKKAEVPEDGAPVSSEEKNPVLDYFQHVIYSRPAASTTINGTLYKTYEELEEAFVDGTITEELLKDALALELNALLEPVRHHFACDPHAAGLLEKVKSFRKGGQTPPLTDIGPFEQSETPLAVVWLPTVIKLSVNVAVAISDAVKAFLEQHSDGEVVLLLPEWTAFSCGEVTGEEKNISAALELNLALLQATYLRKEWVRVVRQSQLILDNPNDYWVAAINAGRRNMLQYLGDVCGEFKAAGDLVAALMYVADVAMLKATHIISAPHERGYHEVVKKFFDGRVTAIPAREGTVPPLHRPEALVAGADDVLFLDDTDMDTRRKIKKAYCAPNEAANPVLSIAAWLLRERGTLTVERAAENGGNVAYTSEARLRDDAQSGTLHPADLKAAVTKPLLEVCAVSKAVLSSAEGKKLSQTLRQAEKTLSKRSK

[8] = molecular target: T4, Tyrosyl-tRNA synthetase, putative (Trypanosoma cruzi (strain CL Brener)); experiment: Trypanosoma cruzi tyrosyl tRNA synthetase (TcYRS) SOP; format: functional; conditions: 30 µM
[9] = molecular target: Chromo domain-containing protein 1 (Saccharomyces cerevisiae (strain ATCC 204508 / S288c) (Baker's yeast)) (UniProt P32657); experiment: ScCHD-1 Enzyme Inhibition Assay; format: functional; conditions: 30 µM; also: in the data most compounds retested in dose-response had high values
Sequence of Chromo domain-containing protein 1 (Saccharomyces cerevisiae (strain ATCC 204508 / S288c) (Baker's yeast)) (P32657 whole entry, the tested form may be a part): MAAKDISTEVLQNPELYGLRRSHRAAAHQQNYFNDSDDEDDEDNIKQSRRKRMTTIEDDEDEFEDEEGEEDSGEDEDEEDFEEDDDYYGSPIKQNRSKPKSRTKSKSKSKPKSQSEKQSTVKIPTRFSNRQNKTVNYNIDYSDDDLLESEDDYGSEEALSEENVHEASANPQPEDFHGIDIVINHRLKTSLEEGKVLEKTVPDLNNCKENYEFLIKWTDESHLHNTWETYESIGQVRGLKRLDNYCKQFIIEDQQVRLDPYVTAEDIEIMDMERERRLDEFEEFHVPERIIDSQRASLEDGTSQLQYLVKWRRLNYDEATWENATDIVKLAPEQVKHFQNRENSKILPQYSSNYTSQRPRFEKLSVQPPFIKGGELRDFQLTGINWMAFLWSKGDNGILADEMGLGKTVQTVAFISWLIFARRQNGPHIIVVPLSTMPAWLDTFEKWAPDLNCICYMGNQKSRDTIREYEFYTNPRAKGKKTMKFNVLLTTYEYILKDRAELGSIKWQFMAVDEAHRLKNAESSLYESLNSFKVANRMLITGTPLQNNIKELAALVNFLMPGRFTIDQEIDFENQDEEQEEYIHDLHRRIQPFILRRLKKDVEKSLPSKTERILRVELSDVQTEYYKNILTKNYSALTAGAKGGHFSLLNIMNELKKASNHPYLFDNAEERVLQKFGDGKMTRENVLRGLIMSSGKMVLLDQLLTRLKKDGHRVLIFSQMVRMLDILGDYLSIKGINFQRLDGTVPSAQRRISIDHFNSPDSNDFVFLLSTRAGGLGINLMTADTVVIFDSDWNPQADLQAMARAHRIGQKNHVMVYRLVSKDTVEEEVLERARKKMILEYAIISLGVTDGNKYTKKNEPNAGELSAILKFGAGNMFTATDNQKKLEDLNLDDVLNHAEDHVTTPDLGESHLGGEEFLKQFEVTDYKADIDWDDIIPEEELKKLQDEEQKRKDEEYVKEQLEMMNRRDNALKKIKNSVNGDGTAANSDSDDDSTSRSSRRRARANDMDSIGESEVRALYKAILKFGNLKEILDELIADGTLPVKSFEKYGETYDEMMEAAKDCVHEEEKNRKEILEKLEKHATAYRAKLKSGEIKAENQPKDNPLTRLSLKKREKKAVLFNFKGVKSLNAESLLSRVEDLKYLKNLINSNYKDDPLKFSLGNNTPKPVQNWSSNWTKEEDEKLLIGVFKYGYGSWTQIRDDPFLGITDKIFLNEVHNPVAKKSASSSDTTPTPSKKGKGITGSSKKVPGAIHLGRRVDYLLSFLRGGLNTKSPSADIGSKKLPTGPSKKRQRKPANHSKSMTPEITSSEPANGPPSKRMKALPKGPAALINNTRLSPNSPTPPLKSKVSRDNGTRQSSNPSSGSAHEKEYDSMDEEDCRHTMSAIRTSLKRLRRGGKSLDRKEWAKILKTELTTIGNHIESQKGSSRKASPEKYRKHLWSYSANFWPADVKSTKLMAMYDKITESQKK

Row | Compound | Percent Effect [1] | Percent Effect [2] | Percent Effect [3] | Percent Effect [4] | Percent Effect (Trypanosoma cruzi) | Percent Effect [5] | Percent Effect [6] | Percent Effect (Homo sapiens) | Percent Effect [7] | Percent Effect [8] | Percent Effect [9]
1 | COc1ccc(Br)c(C(=O)NCC2CCN(S(=O)(=O)C3CC3)CC2)c1 | -4.34% | 19.2% | -7.39% | 14% | 6.07% | -3.18% | 19.5% | 20.3% | 4.3% | 17.5% | -9.38%
2 | CC(Cn1cccn1)NC(=O)Nc1nccs1 (stereo unspecified) | -5.47% | 10.4% | 1.39% | 4.54% | -3.37% | 0.712% | 5.57% | 17.5% | 4.85% | 19.5% | -5.22%
3 | c1ncc(Nc2nccc(C3CCCCN3CC3CCCCC3)n2)cn1 (stereo unspecified) | -4.71% | 13.3% | 10.8% | -4.81% | -0.591% | 3.5% | 10.5% | 21.9% | 2.13% | 11.5% | -6.48%
4 | O=S(=O)(C1CC1)N1CCO[C@H]2[C@H](OCCN3CCCC3)CC[C@@H]21 | 0.18% | 18.7% | -5.59% | -6.26% | 5.6% | -62.2% | 9.74% | 17.6% | 5.21% | 20% | -11.8%
5 | COc1ccc(CCNC(=O)NC2CCCC2)cc1OC | 0.159% | 8.11% | -0.309% | 3.69% | -1.16% | 3.33% | 13.3% | 6.13% | 5.82% | 9.76% | -3.01%
6 | CNc1cc(N2CCCC2CNCc2c[nH]nc2C(C)(C)C)ncn1 (stereo unspecified) | -3.59% | 0% | -14.4% | -4.25% | -4.88% | -4.17% | 6% | -0.674% | 5.94% | 6.1% | 0.0939%
7 | CC(c1cccnc1)N(C)Cc1csc(-c2ccccn2)n1 (stereo unspecified) | -7.3% | 5.48% | -12.1% | 19.7% | 6.66% | 3.64% | 5.86% | 8.26% | 5.38% | 15% | 92.8%
8 | CC(c1ccco1)N(C)Cc1nc2c(cnn2C)c(=O)[nH]1 (stereo unspecified) | -2.49% | 24.3% | -5.7% | 5.24% | 3.44% | 2.77% | 15.1% | 11.7% | -8.91% | 28.1% | -9.16%
9 | COCCn1nc(C(=O)N(C)Cc2cnn(C)c2)ccc1=O | -6.3% | 15.8% | -7.26% | -8.02% | 4.38% | -8.28% | 14.7% | 9.08% | 5.32% | -2.6% | -9.82%
10 | CN(C)c1cc2c(nn1)CCN(C(=O)C1Cc3ccccc3S1)C2 (stereo unspecified) | -3.54% | 10.1% | -4.45% | 16% | 5.76% | 1.14% | 8.27% | -10.7% | 7.39% | 11.4% | 9.74%
11 | NC(=O)CCOc1nc(-c2ccccc2Cl)no1 | -6.94% | 2.74% | -11.9% | 31.6% | 8.23% | -1.82% | 8.87% | -2.22% | 4.3% | 15% | -6.33%
12 | CC1(C(=O)N2CCOCC2)CN(Cc2ccccn2)CCO1 (stereo unspecified) | -7.59% | 1.35% | -5.87% | -5.46% | -4.35% | -5.8% | 9.52% | 24.2% | 1.07% | -3.9% | 6.62%
13 | CN(CC(=O)N1CCN(c2ccccc2F)CC1)c1cnccn1 | -1.13% | 16.2% | -1.85% | 4.66% | -0.0929% | -5.73% | 6.82% | 12.1% | 5.94% | 15.8% | -7.13%
14 | Cc1occc1C(=O)N1CCC2(CCCN(CC3CCC3)C2=O)C1 (stereo unspecified) | 0.601% | 1.39% | -1.7% | 8.02% | 2.62% | 11% | 13.3% | 13.6% | 6.32% | 10.3% | -2.8%
15 | CC(NC(=O)NCCCn1cccn1)c1ccc2c(c1)NC(=O)CO2 (stereo unspecified) | -6.96% | 25.3% | -6.75% | -5.5% | 10.1% | -3.42% | 10.2% | 15.4% | 8.37% | 29.1% | -10.1%
16 | CCOc1cc(F)ccc1NS(=O)(=O)c1cc(C)c(C(=O)O)s1 | -9.09% | 8.11% | -10.6% | 28.9% | 4.59% | 0.248% | 8.15% | -8.12% | -5.38% | -1.24% | -11.4%
